Source: PubChem BioAssay (NCI)
About 83,000 compounds went through this panel and 20% of them were active in at least one assay; those are over-represented in the sample as a whole.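 Note: values are percent growth. 100 is the growth of untreated cells, values between 100 and 0 indicate rising inhibition; between -100 and 0 indicates cell death.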 A number with no mark means an inactive call. Active and inactive are the calls of the source. The calls were made as follows: active = growth percent below 10; inactive = the rest.

Tests used:
Assay in all cases: NCI-60 one-dose screen, 48 h (100 = growth as untreated, 0 = no growth, -100 = all killed)
Settings in all cases: 10 µM unless noted
[1] = tested on: NCI-H23 lung
[2] = tested on: NCI-H226 lung
[3] = tested on: NCI-H322M lung
[4] = tested on: HOP-62 NSCLC
[5] = tested on: NCI-H460 lung
[6] = tested on: NCI-H522 lung
[7] = tested on: A549/ATCC NSCLC
[8] = tested on: 786-0 renal
[9] = tested on: COLO 205 colon
[10] = tested on: DU-145 prostate
[11] = tested on: K-562 leukemia
[12] = tested on: MALME-3M melanoma
[13] = tested on: MDA-MB-231 breast
[14] = tested on: RXF 393 renal
[15] = tested on: SF-268 CNS
[16] = tested on: SF-295 CNS
[17] = tested on: SF-539 CNS
[18] = tested on: UACC-257 melanoma
[19] = tested on: M14 melanoma

| Compound | growth [1] | growth [2] | growth [3] | growth [4] | growth [5] | growth [6] | growth [7] | growth [8] | growth [9] | growth [10] | growth [11] | growth [12] | growth [13] | growth [14] | growth [15] | growth [16] | growth [17] | growth [18] | growth [19] |
| --- | --- | --- | --- | --- | --- | --- | --- | --- | --- | --- | --- | --- | --- | --- | --- | --- | --- | --- | --- |
| CCn1cnc2c1c(=O)[nH]c(=O)n2CC1CCC(CNS(=O)(=O)c2ccc(OC3CCOCC3)c(F)c2)CC1 (stereo not drawn) | 57.5% | 55.7% | 66.7% | 36.5% | 72.6% | 39.4% | 54.9% | 47.4% | 45.3% | 76.8% | 39.2% | 58.2% | 47.8% | 53.1% | 82.8% | 58.5% | 54.7% | 59.8% | 48.5% |
| Cc1cc2nc3ccc(N=Nc4ccc(N(C)C)cc4)cc3n(-c3ccccc3)c-2cc1=N | -45.8% (active) | -81.3% (active) | -96.6% (active) | -55.9% (active) | -58.1% (active) | -73.8% (active) | -75.4% (active) | -61.9% (active) | -86.8% (active) | -98.2% (active) | 17.9% | -92.7% (active) | -27.9% (active) | -87.8% (active) | -78.1% (active) | -89.4% (active) | -89.4% (active) | -95.7% (active) | -78.4% (active) |
| O=C(/C=C/c1cccc2ccccc12)c1ccc(NC(=O)c2ccccc2CN2C(=O)c3ccccc3C2=O)cc1 | 67.3% | 93.4% | 79.7% | 94.2% | 79.9% | 68.4% | 78.6% | 97% | 101% | 42.7% | 20.2% | 79.6% | 58.4% | 91.5% | 75.4% | 96.4% | 90.2% | 88% | 72.8% |
| COc1cc2cc(Oc3ccc(NC(=O)Nc4cc(C(F)(F)F)cc(C(F)(F)F)c4)cc3)c(C)nc2cc1OCCN1CCOCC1 | 7.96% (active) | 40.2% | 49.5% | 28.8% | 9.99% (active) | 15% | 11.8% | 30.9% | -22.9% (active) | 24.9% | 6.68% (active) | 28.1% | 1.49% (active) | 26% | 27.8% | 7.59% (active) | 38.5% | 7.28% (active) | 17.6% |
| CC/C=C\C[C@@H](O)C/C=C1/C(=O)C=C[C@H]1C/C=C\CCCC(=O)OC | 22.3% | 8.9% (active) | 12% | -31.6% (active) | -33.2% (active) | -67.7% (active) | -16.6% (active) | 30.5% | -58% (active) | 28.7% | 2.65% (active) | 10.4% | – | -16.8% (active) | 0.223% (active) | 80.9% | 10.4% | 56.5% | -1.62% (active) |
| CCOC(=O)/C=C1\S/C(=N\Nc2ccc([N+](=O)[O-])cc2[N+](=O)[O-])N(Cc2ccccc2)C1=O | 76.8% | 93.1% | 97.9% | 103% | 93.1% | 68.6% | 93.2% | 91.2% | 99.1% | 81.4% | 54.7% | 93.1% | 84.9% | 78% | 89.7% | 95.1% | 99.6% | 90.1% | 100% |
